In PMC4336329 (PLoS ONE, 2015):
Hit rate of the full screen: of about 310,000 compounds, about 14,000 (4.5%) showed an effect of 50% or more. Effects have a minus sign here. The full list was thinned out, with strong results kept by preference.

Each compound was assayed against human ether-à-go-go-related gene (hERG) potassium channel (human, UniProt Q12809) (assay: primary screen, population patch clamp on CHO cells stably expressing hERG; higher = less effect of the substance).
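Also: peak tail current of the secondary pulse compared with the same well before compound.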

Sequence of human ether-à-go-go-related gene (hERG) potassium channel (Q12809 whole entry, looked up): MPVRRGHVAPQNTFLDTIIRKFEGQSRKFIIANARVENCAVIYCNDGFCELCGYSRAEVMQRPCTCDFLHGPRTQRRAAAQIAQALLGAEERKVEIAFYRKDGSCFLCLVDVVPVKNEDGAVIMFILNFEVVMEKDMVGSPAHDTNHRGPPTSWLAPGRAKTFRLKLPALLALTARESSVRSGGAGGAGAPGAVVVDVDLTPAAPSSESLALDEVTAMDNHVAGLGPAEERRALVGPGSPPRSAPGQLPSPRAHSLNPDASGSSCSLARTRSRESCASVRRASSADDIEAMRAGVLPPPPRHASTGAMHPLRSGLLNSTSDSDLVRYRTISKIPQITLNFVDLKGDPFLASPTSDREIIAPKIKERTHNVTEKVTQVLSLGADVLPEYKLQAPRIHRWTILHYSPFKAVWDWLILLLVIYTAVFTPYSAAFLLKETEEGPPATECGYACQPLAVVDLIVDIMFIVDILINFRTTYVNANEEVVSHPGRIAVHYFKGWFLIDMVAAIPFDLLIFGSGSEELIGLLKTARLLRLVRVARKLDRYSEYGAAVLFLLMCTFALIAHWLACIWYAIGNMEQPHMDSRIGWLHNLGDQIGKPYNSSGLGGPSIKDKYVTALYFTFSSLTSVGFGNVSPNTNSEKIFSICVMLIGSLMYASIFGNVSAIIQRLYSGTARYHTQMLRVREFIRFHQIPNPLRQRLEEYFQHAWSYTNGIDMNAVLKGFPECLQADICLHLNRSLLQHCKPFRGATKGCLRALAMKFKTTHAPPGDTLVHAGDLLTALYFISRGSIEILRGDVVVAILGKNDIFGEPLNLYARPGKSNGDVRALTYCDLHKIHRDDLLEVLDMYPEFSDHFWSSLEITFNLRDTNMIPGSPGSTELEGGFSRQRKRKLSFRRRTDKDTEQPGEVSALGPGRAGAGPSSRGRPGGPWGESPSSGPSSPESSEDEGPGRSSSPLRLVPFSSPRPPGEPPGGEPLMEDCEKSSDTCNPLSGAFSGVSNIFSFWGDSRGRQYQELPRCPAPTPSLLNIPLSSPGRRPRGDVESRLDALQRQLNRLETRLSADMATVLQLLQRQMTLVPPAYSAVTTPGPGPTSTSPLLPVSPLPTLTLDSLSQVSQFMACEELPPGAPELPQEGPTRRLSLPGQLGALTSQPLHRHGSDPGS

Compound | hERG current change (%, negative = inhibition) at 10uM
CCCN(c1ccc(C)cc1)c1nc(=O)c2cccnc2s1 | -28%
COc1ccc(NC(=O)CN2CCN(c3c(C)cc(C)cc3C)CC2)cc1 | 3.97%
CC(=O)OCC[C@H](NS(=O)(=O)OCC(Cl)(Cl)Cl)c1ccccc1 | 1.61%
O=C1CC(=O)N(CCc2ccccc2)C(=O)N1CCc1ccccc1 | 6.19%
COc1cc(NS(C)(=O)=O)ccc1Nc1c2ccccc2nc2ccccc12.Cl | -67.7%
CCOc1ccccc1C(=O)N(CN1CCCC1=O)c1cccc(Cl)c1 | -3.65%
O=C(Nc1ccc2c(c1)CCC2)c1cccs1 | 24.7%
O=C(Nc1ccccc1)Nc1nnc(Cc2ccc(F)cc2)s1 | 20.1%
CCOC(=O)C1CCN(C(=O)/C(=C/c2ccccc2)NC(=O)c2ccccc2)CC1 | -30%
OCCNCC(O)Cn1c2ccccc2c2ccccc21 (stereo not shown) | 10.2%
COc1ccc(N2CCN(CCCNC(=O)CCC(=O)N3CCOc4ccc(Cl)cc43)CC2)cc1 | -70.4%
CCOC(=O)C1(Cc2ccccc2Cl)CCN(C(=O)CCn2ccnc2C)CC1 | -52.6%
COc1ccc(Cl)cc1NC(=S)N1CCC(c2ccc(C)cc2)C1 (stereo not shown) | -1.95%
CCOC(=O)C1(Cc2ccc(Cl)cc2)CCN(C(=O)c2cscn2)CC1 | -37.4%
COc1ccc(OCC(O)CNc2ccc(Br)cc2)cc1 (stereo not shown) | 9.56%
O=S(=O)(Nc1ccc(N2CCOCC2)cc1)c1cc(Cl)ccc1Cl | 4.1%
O=C(c1ccco1)N1CCN(Cc2cc(=O)c(OCc3cccc(F)c3)co2)CC1 | -76.4%
CCCc1oc(C(=O)O)cc1CN1CCOCC1.Cl | 8.54%
Cc1cccc(C(=O)NCC(=O)NC2CCN(Cc3ccccc3)CC2)c1 | -7.99%
O=C(Nc1ccccc1O)c1cccc(S(=O)(=O)N2CCOCC2)c1 | 17.7%
COc1ccc2cc(C(C)C(=O)N3CCC(C(N)=O)CC3)ccc2c1 (stereo not shown) | 17.1%
CCN1CCN(S(=O)(=O)c2ccc(Cl)c(C(=O)N(C)Cc3cccc(OC)c3)c2)CC1 | -11.2%
O=C(CCN1CCN(c2ccc([N+](=O)[O-])cc2)CC1)c1ccc(Cl)cc1 | -72.4%
Cc1cc(C)cc(Oc2ccc(N)cc2)c1 | -15.1%
CCOC(=O)c1c(CN2CCC(C)CC2)n(C)c2cc(Br)c(OC)cc12 | 10.5%
COC(=O)/C=c1\sc2ncnn2c1=O | 3.63%

Compound | hERG current change (%, negative = inhibition) at 10uM
COc1ccc(/C(N)=N/OC(=O)c2ccc(C)c([N+](=O)[O-])c2)cc1OC | 10.1%
COc1ccc(S(=O)(=O)N2CCN(C(=O)NC3CCCCC3)CC2)cc1OC | -17.7%
COc1ccc(S(=O)(=O)NCC2CCCN(Cc3ccccc3C)C2)cc1 (stereo not shown) | -12.3%
Cc1c(C(=O)OCC(=O)N(C)Cc2ccccc2)oc2ccccc12 | -29.4%
Cc1ccc(C(=O)NNC(=O)C(C)Oc2ccc3ccccc3c2)o1 (stereo not shown) | -13.2%
COc1ccc(OC)c(Nc2c3c(nc4ccccc24)CCC3)c1 | -67.8%
CCc1ccc(NC(=O)NCC2CCN(c3ccc(OC)cc3)C2)cc1 (stereo not shown) | -6.79%
CCc1ccc(NS(=O)(=O)c2ccc3oc(=O)ccc3c2)cc1 | -1.91%
COc1ccc(C(=O)NCc2ccc3c(c2)CCO3)cc1 | 7.15%
CCN(CC)CCCN1C(=O)C(O)=C(C(=O)c2sc(C)nc2C)C1c1ccco1 (stereo not shown) | -0.605%
CCOc1ccccc1NC(=O)C(NCC1(N2CCCCC2)CCCCC1)c1ccccc1.O=C(O)C(=O)O (stereo not shown) | -70.9%
O=S(=O)(Nc1nc2ccccc2nc1NCC1CCCO1)c1ccccc1 (stereo not shown) | 2.43%
CC(c1ccco1)N(C(=O)COc1ccc(Cl)cc1)c1ccccn1 (stereo not shown) | -12.7%
CCC(=O)n1nc(-c2ccco2)nc1N | 10.8%
COc1cc(C(=O)OC(C)C(=O)NC(=O)NC2CCCCC2)ccc1OC(F)F (stereo not shown) | -51.2%
Cc1ccccc1CN1CCC(C(=O)Nc2ccc(Oc3cccnc3)cc2)CC1 | -48.6%
COc1cc2c(cc1OC)C(COc1ccc(F)cc1)NCC2 (stereo not shown) | -26.8%
CCN(CC)C(=O)N1CCN(C)CC1.O=C(O)CC(O)(CC(=O)O)C(=O)O | 23.2%
O=C(c1cccc(C(F)(F)F)c1)C1CCCN(Cc2ncc[nH]2)C1 (stereo not shown) | 0.0209%
Cc1cc(O)cc(C)c1Cl | -2.78%
CCN(CC)c1ncnc2c1ncn2Cc1c(Cl)cccc1Cl | 2.93%
COc1ccccc1C(=O)NCCC(=O)N1CCN(c2cccc(C(F)(F)F)c2)CC1 | -21.7%
Cc1ccc(S(=O)(=O)N(C)c2ccc(OCC(=O)N3CCCC(C(F)(F)F)C3)cc2)cc1 (stereo not shown) | -39.9%
Cc1cccc(C)c1NC(=O)C1CCCN1S(=O)(=O)c1ccc(-c2ccc(=O)[nH]n2)s1 (stereo not shown) | -68.2%
O=C(CN1CCC(NC(=O)Nc2ccccc2)CC1)Nc1ccccc1F | -18.3%
O=C(NCCc1ccncc1)Nc1cccc(Cl)c1 | -3.75%
